# Bioassay records deposited in PubChem BioAssay by University of Kansas High Throughput Screening Laboratory.
# Pf apPOL inh: Pf-apPOL DNA polymerase inhibition; Recombinant Pf-apPOL, molecular beacon fluorescence, 1.5 h; inhibition, % at 10 µM; actives 0.25% (n = 210,000)
# mHTT CaM bind: inhibitors of human mutant huntingtin-calmodulin interaction. P42858. AlphaScreen His-mHTT/GST-CaM binding, luminescence. inhibition, % at 15 µM. actives 3.6% (n = 190,000). AID 1671202;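 note: 0% = both proteins with DMSO and 100% = one protein alone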
# Numbers without * were called inactive; i = inactive; nt = no result shown; ! = not confirmed by another sample. The full list was thinned out, with hits kept by preference. Cut-off read from the data, not from the text of the source: active = inhibition above about 50%; inactive = the rest.
SMILES,Pf apPOL inh,mHTT CaM bind
COc1ccccc1CNS(=O)(=O)c1ccc(C)c([N+](=O)[O-])c1,-1,-1
COC(=O)c1cccc(NC(=O)N2CCC3(CC2)Nc2cc(F)ccc2-n2cccc23)c1,-3,53*
Cc1ccc(NC(=O)C2CCN(C(=O)c3ccccc3)CC2)cc1C,0,0
O=C(Nc1nc(-c2ccccn2)cs1)c1sc2ccccc2c1Cl,-2,100*
COc1cc(C2C(C#N)=C(N)Oc3n[nH]c(-c4ccc(Cl)c(Cl)c4)c32)ccc1O (centres undefined),-1,99*
COc1ccc(C2=N/C(=C\C=C\c3ccccc3OC)C(=O)O2)c(Br)c1,0,36
O=C1CC(c2ccccc2)CC2=C1C(c1ccc(Br)cc1)Nc1ccccc1N2 (centres undefined),0,79*
CCOC(=O)C1CCC(CNC(=O)N2CC3CCCN3c3ccccc32)CC1 (centres undefined),-2,66*
Brc1ccc(C2C=C(c3cccs3)Nc3ncnn32)cc1 (centres undefined),-3,17
O=[N+]([O-])c1ccc(SCc2ccco2)c2cccnc12,-6,100*
O=C1[C@H](Cc2ccccc2)NC/C=C\C[C@H](c2ccc(Cl)cc2)N1Cc1ccc(Cl)cc1,-6,99*
O=C(NCCCN1CCCC1)C1CCN(c2ncnc3c2nc2n3CCCCC2)CC1,0,-2
CCN(CC)c1ncc2c(n1)CCC(C(=O)Nc1ccccc1Cl)C2 (centres undefined),-2,-10
Cc1ccccc1NC(=O)c1c(-c2c(F)cccc2Cl)noc1C,8,-3
COc1ccccc1C1CC(c2ccc(C)cc2)Nc2nc(N)nn21 (centres undefined),-4,47
CCS(=O)(=O)N1CCCc2cc(NS(=O)(=O)Cc3ccccc3Cl)ccc21,0,-9
CC(=O)NC1=NC(=O)/C(=C/c2c(C)n(Cc3ccc(F)cc3)c3ccccc23)S1,-3,100*
COc1cc(/C=C2/C(=O)N(c3ccc(Cl)c(Cl)c3)N=C2C)cc(OC)c1O,2,67*
CCOc1cc(CNc2ccccc2SC)ccc1O,3,32
Cc1cccc(C(=O)Nc2ccc(C)c(F)c2)c1,-7,-25
O=C(COc1ccccc1[N+](=O)[O-])Nc1ccc(N2CCCC2)cc1,54*,34
Cc1ccc(-n2cnc3cc(C(=O)NCc4ccco4)ccc32)cc1Cl,32,79*
COc1ccc2[nH]cc(CCN3CC(C(=O)Nc4ccc(C)cc4C)CC3=O)c2c1 (centres undefined),-3,12
NC(Cc1c[nH]c2ccc(O)cc12)C(=O)O (centres undefined),-2,nt
O=C(NCCC1CCN(S(=O)(=O)c2ccc(F)cc2)CC1)Nc1ccccc1,-2,29
SMILES,Pf apPOL inh,mHTT CaM bind
COc1ccc(CNC(=O)c2cc3ccccn3c2)cc1,0,7
CC(=O)Nc1nonc1N1C(=N)S/C(=C\c2ccc(-c3ccccc3F)o2)C1=O,0,15
Cc1cc(C)c(S(=O)(=O)N2CCCC2c2nc(-c3cccc(F)c3)no2)cc1C (centres undefined),-1,-43
COc1cccc(OC)c1OCC(O)CN1CCN(c2cc(Cl)ccc2C)CC1 (centres undefined),1,64*
CCOc1ccc(NC(=O)C2c3cc(OC)c(OC)cc3C(=O)N(C)C2c2cccnc2)cc1 (centres undefined),-4,1
CCCC(=O)NC(c1ccco1)c1cc([N+](=O)[O-])c2cccnc2c1O (centres undefined),5,100*
Cn1cc(C(=O)NCCc2c[nH]c3ccccc23)c2nn(-c3ccccc3)c(=O)c-2c1,-10,36
COc1ccc(-c2csc(Nc3cccc(O)c3)n2)cc1OC,3,68*
N#CC(C#N)=CNc1ccc(F)c(Cl)c1,nt,-4
CC(C)OC(=O)COc1ccc2c(c1)OC(=Cc1cccc(Cl)c1)C2=O,-2,8
CCC(C)NC(=O)CC1CCN(C(=O)c2sc(-c3ccc(C)cc3)nc2C)CC1 (centres undefined),-4,-2
Cc1cc2c(C(C)C)c(O)c(O)c(C=NCSN)c2c(O)c1-c1c(C)cc2c(C(C)C)c(O)c(O)c(C=NCSN)c2c1O,nt,100*
COc1ccc(C(=O)Nc2cccc(SC)c2)cc1,1,-9
Cc1ccc(C(=O)Nc2ccc3nn(-c4ccccc4)nc3c2)cc1C,-1,4
CC(C)C[C@@H](CO)N(Cc1ccccc1)S(=O)(=O)N(Cc1ccccc1)[C@@H](CO)CC(C)C,-3,100*
COc1ccc(-c2nc(-c3ccc(F)cc3)c[n+]3ccc4cc(OC)c(OC)cc4c23)cc1OC,nt,78*
CC12CCC(CC1N)C2 (centres undefined),22,54*
O=C(c1ccc2c(c1)CC(=O)N2Cc1ccccc1)N1CCCCC1,-5,33
Cc1cccc(CNc2cc(-n3cccn3)ncn2)c1,4,-2
O=c1ccc(-c2ccc(F)cc2)nn1CCc1nc(-c2cccc(Br)c2)no1,-9,56*
CC(C)(C)c1ccc(C(=O)N2CCCN(c3ncc(C(F)(F)F)cc3Cl)CC2)cc1,-7,nt
O=C(c1csc(-c2ccncc2)n1)N1CCN(c2cccc(C(F)(F)F)c2)CC1,2,63*
C=C[C@H](CC(C)C)N(Cc1ccccc1)S(=O)(=O)N(Cc1ccccc1)[C@@H](C=C)CC(C)C,-3,-12
CN(C)c1cccc(C(=O)N2CCc3c(c(C(=O)NCc4ccccc4)nn3C)C2)c1,-5,50*
O=[N+]([O-])c1ccccc1OCc1cn2cccnc2n1,-2,-3
SMILES,Pf apPOL inh,mHTT CaM bind
COc1ccc(-c2nc(NCc3ccc(F)cc3)c3ccccc3n2)cc1OC,-4,87*
Cc1cc(NC(=O)C(=O)NCC2CCN(Cc3cccs3)CC2)c2ccccc2n1,-5,-12
Cc1ccc(S(=O)(=O)Nc2ccc(N(C)C)cc2)cc1,-56,55*
COc1ccc(CNc2ccc([N+](=O)[O-])cc2C)c(OC)c1C,-6,1
Cc1cc(C(C)(C)C)cc(C)c1CSc1nnc(N)s1,-18,0
O=C(/C=C/n1c(=O)oc2ccccc21)c1ccccc1,-8,11
COc1ccc(NC(=S)N2CCc3cc(OC)c(OC)cc3C2COc2ccc3c(C)cc(=O)oc3c2)cc1 (centres undefined),-4,14
COc1ccc(/C=C2/C=C(c3ccc(Br)cc3)OC2=O)cc1C,1,9
COc1ccc(C(CCN2CCOCC2)c2c(O)cc(OC)cc2OC)cc1 (centres undefined),-8,6
CCC(=O)NCc1nc2c(n1C)CN(S(=O)(=O)c1ccc(C3CCCCC3)cc1)CC2,-2,25
CNC(=O)c1cc(N2CCOCC2)nc2ccccc12,-3,1
Cc1oc(C2CCN(C(=O)c3cccc(Br)c3)CC2)nc1C(=O)N(C)C,-8,-6
O=C(NC1CCCCC1)C1CC(=O)N(CCc2c[nH]c3ccc(Cl)cc23)C1 (centres undefined),1,8
